From PubChem BioAssay AID1159580 (chemical genetic matrix, 2015)
Out of some 5,500 compounds screened, about 2,000 (36%) were called active. About 18% were inconclusive and are not listed. No stated cut-off is given here; in the data, active means normalized growth mostly below about 0.91 (no sharp cut-off); inconclusive means no clear call, values can overlap the other calls; inactive means mostly above about 0.92. This is one part of the list.

Assay: chemical genetic growth profiling, strain panel (AID 1159580);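 further: tested at 20 µM; growth read once vehicle control cultures reached saturation at 30 °C; 1 = growth at the plate median or of vehicle wells; lower values mean less growth of the strain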
Conditions: growth OD

Measured: normalized growth

CC(C)(Oc1ccc(CCNC(=O)c2ccc(Cl)cc2)cc1)C(=O)O
inactive: S. cerevisiae deletion strains, locus YJR075W, strain HOC1, hits give low values 1.02 | S. cerevisiae deletion strains, locus YKL009W, strain mrt4, hits give low values 1.02 | S. cerevisiae deletion strains, locus YKL068W, hits give low values 1.01 | S. cerevisiae deletion strains, locus YKL085W, strain MDH1 (second series), hits give low values 1.03 | S. cerevisiae deletion strains, locus YKL085W, strain MDH1, hits give low values 1.03 | S. cerevisiae deletion strains, locus YKL160W, strain elf1, hits give low values 0.961 | S. cerevisiae deletion strains, locus YKL190W, strain CNB1, hits give low values 1.01 | S. cerevisiae deletion strains, locus YKR001C, strain vps1, hits give low values 1.02 | S. cerevisiae deletion strains, locus YKR026C, strain gcn3, hits give low values 0.991 | S. cerevisiae deletion strains, locus YKR091W, strain srl3, hits give low values 0.996 | S. cerevisiae deletion strains, locus YLL001W, strain dnm1, hits give low values 0.975 | S. cerevisiae deletion strains, locus YLL026W, hits give low values 0.995 | S. cerevisiae deletion strains, locus YLL041C, strain sdh2, hits give low values 0.98 | S. cerevisiae deletion strains, locus YLR027C, strain aat2, hits give low values 0.977 | S. cerevisiae deletion strains, locus YLR039C, strain RIC1, hits give low values 1.03 | S. cerevisiae deletion strains, locus YLR058C, strain SHM2, hits give low values 1.01 | S. cerevisiae deletion strains, locus YLR102C, strain apc9, hits give low values 1.01 | S. cerevisiae deletion strains, locus YLR113W, strain HOG1, hits give low values 0.943 | S. cerevisiae deletion strains, locus YLR221C, strain rsa3, hits give low values 0.997 | S. cerevisiae deletion strains, locus YLR258W, strain gsy2, hits give low values 0.972 | S. cerevisiae deletion strains, locus YLR262C, strain YPT6 (second series), hits give low values 1.01 | S. cerevisiae deletion strains, locus YLR262C, strain YPT6, hits give low values 1.02 | S. cerevisiae deletion strains, locus YLR268W, strain sec22, hits give low values 1.01 | S. cerevisiae deletion strains, locus YLR320W, strain mms22, hits give low values 0.978 | S. cerevisiae deletion strains, locus YLR330W, strain CHS5, hits give low values 1.01 | S. cerevisiae deletion strains, locus YLR342W, strain FKS1 (second series), hits give low values 1.05 | S. cerevisiae deletion strains, locus YLR342W, strain FKS1, hits give low values 0.978 | S. cerevisiae deletion strains, locus YLR357W, strain rsc2, hits give low values 0.951 | S. cerevisiae deletion strains, locus YLR370C, strain arc18, hits give low values 0.983 | S. cerevisiae deletion strains, locus YLR371W, strain rom2, hits give low values 1.02 | S. cerevisiae deletion strains, locus YLR384C, strain iki3, hits give low values 0.972 | S. cerevisiae deletion strains, locus YLR418C, strain cdc73, hits give low values 1.06 | S. cerevisiae deletion strains, locus YML016C, strain PPZ1, hits give low values 1.02 | S. cerevisiae deletion strains, locus YML032C, strain rad52, hits give low values 1.01 | S. cerevisiae deletion strains, locus YML120C, strain ndi1, hits give low values 1.03 | S. cerevisiae deletion strains, locus YML124C, strain tub3, hits give low values 1.01 | S. cerevisiae deletion strains, locus YMR058W, strain fet3, hits give low values 0.995 | S. cerevisiae deletion strains, locus YMR078C, strain ctf18, hits give low values 1.01 | S. cerevisiae deletion strains, locus YMR125W, strain sto1, hits give low values 0.986 | S. cerevisiae deletion strains, locus YMR129W, hits give low values 0.982 | S. cerevisiae deletion strains, locus YMR205C, strain PFK2, hits give low values 0.977 | S. cerevisiae deletion strains, locus YMR223W, strain ubp8, hits give low values 1.01 | S. cerevisiae deletion strains, locus YMR231W, strain pep5, hits give low values 0.994 | S. cerevisiae deletion strains, locus YMR307W, strain GAS1, hits give low values 1.04 | S. cerevisiae deletion strains, locus YNL067W, strain RPL9B, hits give low values 1.01 | S. cerevisiae deletion strains, locus YNL071W, strain lat1, hits give low values 0.994 | S. cerevisiae deletion strains, locus YNL128W, strain TEP1, hits give low values 1.04 | S. cerevisiae deletion strains, locus YNL153C, strain GIM3, hits give low values 1.02 | S. cerevisiae deletion strains, locus YNL183C, strain NPR1, hits give low values 0.937 | S. cerevisiae deletion strains, locus YNL209W, strain ssb2, hits give low values 0.98 | S. cerevisiae deletion strains, locus YNL233W, strain BNI4, hits give low values 1.01 | S. cerevisiae deletion strains, locus YNL248C, strain rpa49, hits give low values 0.986 | S. cerevisiae deletion strains, locus YNL250W, strain rad50, hits give low values 1.02 | S. cerevisiae deletion strains, locus YNL271C, strain bni1, hits give low values 1.02 | S. cerevisiae deletion strains, locus YNL298W, strain CLA4, hits give low values 1.02 | S. cerevisiae deletion strains, locus YNL307C, strain MCK1, hits give low values 1.03 | S. cerevisiae deletion strains, locus YNL322C, strain KRE1 (second series), hits give low values 0.978 | S. cerevisiae deletion strains, locus YNL322C, strain KRE1, hits give low values 1.01 | S. cerevisiae deletion strains, locus YNR049C, strain mso1, hits give low values 0.971 | S. cerevisiae deletion strains, locus YNR052C, strain pop2, hits give low values 1.01 | S. cerevisiae deletion strains, locus YOL006C, strain TOP1, hits give low values 1.04 | S. cerevisiae deletion strains, locus YOL012C, strain htz1 0.932 | S. cerevisiae deletion strains, locus YOL147C, strain pex11, hits give low values 1.01 | S. cerevisiae deletion strains, locus YOR001W, strain rrp6, hits give low values 1.01 | S. cerevisiae deletion strains, locus YOR061W, strain CKA2, hits give low values 1.02 | S. cerevisiae deletion strains, locus YOR069W, strain VPS5, hits give low values 1.01 | S. cerevisiae deletion strains, locus YOR070C, strain gyp1, hits give low values 0.993 | S. cerevisiae deletion strains, locus YOR080W, strain dia2, hits give low values 0.983 | S. cerevisiae deletion strains, locus YOR083W, strain WHI5, hits give low values 0.922 | S. cerevisiae deletion strains, locus YOR106W, strain vam3, hits give low values 0.982 | S. cerevisiae deletion strains, locus YOR136W, strain idh2, hits give low values 1.02 | S. cerevisiae deletion strains, locus YOR144C, strain elg1, hits give low values 1.02 | S. cerevisiae deletion strains, locus YOR184W, strain ser1, hits give low values 1.06 | S. cerevisiae deletion strains, locus YOR231W, strain MKK1, hits give low values 0.988 | S. cerevisiae deletion strains, locus YOR265W, strain rbl2, hits give low values 0.983 | S. cerevisiae deletion strains, locus YOR270C, strain vph1, hits give low values 1.03 | S. cerevisiae deletion strains, locus YOR290C, strain snf2, hits give low values 0.977 | S. cerevisiae deletion strains, locus YOR316C, strain cot1, hits give low values 1.03 | S. cerevisiae deletion strains, locus YPL051W, strain arl3, hits give low values 0.984 | S. cerevisiae deletion strains, locus YPL055C, strain LGE1, hits give low values 1 | S. cerevisiae deletion strains, locus YPL078C, strain atp4, hits give low values 0.971 | S. cerevisiae deletion strains, locus YPL106C, strain sse1, hits give low values 0.934 | S. cerevisiae deletion strains, locus YPL240C, strain hsp82, hits give low values 0.989 | S. cerevisiae deletion strains, locus YPL256C, strain CLN2, hits give low values 1 | S. cerevisiae deletion strains, locus YPR119W, strain clb2, hits give low values 1.01 | S. cerevisiae deletion strains, locus YPR141C, strain kar3, hits give low values 1.01 | S. cerevisiae deletion strains, locus YPR163C, strain tif3, hits give low values 1.02 | S. cerevisiae deletion strains, locus YPR167C, strain met16, hits give low values 1.03 | S. cerevisiae deletion strains, strain wtn01, hits give low values 1.02 | S. cerevisiae strains, strain wild type, hits give low values 1.02
